# Source: PubChem
# ADAM10 inh: human ADAM10 inhibitors, primary screen, biochemical, QFRET, HTS; inhibition, % at 7 µM; recombinant ADAM10, EDANS/DABCYL FRET peptide cleavage, 3 h; 370,000 compounds, 0.62% hits; Disintegrin and metalloproteinase domain-containing protein 10 (Homo sapiens), O14672; AID 720582, 2013;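 active = inhibition above a per-campaign cutoff equal to the mean of compounds falling between control-based bounds plus 3 SD, cut at about 20% in these data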;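 also: 0% = DMSO wells while the 100% control is not disclosed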
# ADAM17 inh: ADAM17 inhibitors, primary screen, biochemical, QFRET. 370,000 compounds, 0.83% hits. recombinant ADAM17, EDANS/DABCYL FRET peptide cleavage. inhibition, % at 6.95 µM. Disintegrin and metalloproteinase domain-containing protein 17 (Homo sapiens), P78536;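 active = inhibition above the mean of compounds lying between control limits plus 3 SD, set per campaign, cut at about 8.5% in these data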;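 also: 0% = DMSO-only wells as the low control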
# NPR2 activator: human GC-B receptor activators, primary screen, HEK293 GC-B cells, cGMP TR-FRET, EC30 CNP. Atrial natriuretic peptide receptor 2 (Homo sapiens), P20594. 0% at EC30 CNP, 100% saturating CNP. activation, % at 10 µM. 370,000 compounds, 0.11% hits. AID 1920062, 2024;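 active = activation at 10 µM reaching about 35% in either raw or pattern-adjusted values, limit read from the data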
# Target sequence (P20594 whole entry, looked up): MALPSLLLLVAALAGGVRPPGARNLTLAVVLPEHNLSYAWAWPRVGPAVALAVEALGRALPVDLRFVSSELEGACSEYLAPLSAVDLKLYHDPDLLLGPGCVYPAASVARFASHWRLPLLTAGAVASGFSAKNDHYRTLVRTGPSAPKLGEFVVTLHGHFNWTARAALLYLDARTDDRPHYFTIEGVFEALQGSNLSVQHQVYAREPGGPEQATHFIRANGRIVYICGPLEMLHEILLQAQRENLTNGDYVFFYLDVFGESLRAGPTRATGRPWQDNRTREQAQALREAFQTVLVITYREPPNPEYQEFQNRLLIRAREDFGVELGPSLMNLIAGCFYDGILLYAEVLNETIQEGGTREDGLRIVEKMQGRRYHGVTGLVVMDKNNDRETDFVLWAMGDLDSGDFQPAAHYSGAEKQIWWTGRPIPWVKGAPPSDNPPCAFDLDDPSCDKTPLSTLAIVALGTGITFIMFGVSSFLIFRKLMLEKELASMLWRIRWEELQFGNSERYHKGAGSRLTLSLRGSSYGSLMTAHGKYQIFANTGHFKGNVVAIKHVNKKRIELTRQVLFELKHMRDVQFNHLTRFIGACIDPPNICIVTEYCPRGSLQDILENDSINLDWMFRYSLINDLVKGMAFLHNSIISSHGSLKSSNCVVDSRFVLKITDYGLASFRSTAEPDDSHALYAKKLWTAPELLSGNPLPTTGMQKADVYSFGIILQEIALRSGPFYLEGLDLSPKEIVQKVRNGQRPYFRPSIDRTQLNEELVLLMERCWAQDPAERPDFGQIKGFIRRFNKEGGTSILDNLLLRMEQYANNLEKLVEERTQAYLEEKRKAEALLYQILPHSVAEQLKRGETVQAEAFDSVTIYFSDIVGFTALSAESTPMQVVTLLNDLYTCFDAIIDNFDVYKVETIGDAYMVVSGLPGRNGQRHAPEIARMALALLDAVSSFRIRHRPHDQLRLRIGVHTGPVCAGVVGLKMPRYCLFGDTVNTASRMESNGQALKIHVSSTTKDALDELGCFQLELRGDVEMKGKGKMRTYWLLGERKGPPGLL
# NPR1 activator: GC-A stimulated cGMP production enhancers – HEK293 GC-A cells, cGMP TR-FRET, EC30 ANP, primary screen | 370,000 compounds, 0.14% hits | 0% at EC30 ANP, 100% saturating ANP | Atrial natriuretic peptide receptor 1 (Homo sapiens), P16066 | activation, % at 10 µM; in the data active = activation above about 40%
# ADAM10 confirm: human ADAM10 inhibitors, confirmation, biochemical, QFRET, triplicate; inhibition, % at 6.95 µM; 2,100 compounds, 1% hits; ADAM10 QFRET peptide cleavage, EDANS fluorescence; AID 743208, 2013; shares compounds with ADAM10 inh;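 active = inhibition above about 20% chosen separately for each screening run, limit read from the data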;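 also: 0% = DMSO wells and 100% = marimastat wells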
# ADAM17 counter: ADAM17 inhibitors, counter-screen for ADAM10 exosite inhibitor project, biochemical, QFRET, high throughput | shares compounds with ADAM10 inh | ADAM17 QFRET peptide cleavage, EDANS fluorescence | inhibition, % at 6.95 µM | 2,100 compounds, 0.5% hits;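 active = mean triplicate inhibition above the solvent-only control wells' mean plus 3 SD, cut at about 12% in these data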;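 also: 0% = DMSO wells and 100% = marimastat wells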
# Active calls of the source: *; i = inactive; x = no result shown. Shown are actives, neighbours in structure and some others; about 1.3% of the full set was active somewhere.
SMILES,ADAM10 inh,ADAM17 inh,NPR2 activator,NPR1 activator,ADAM10 confirm,ADAM17 counter
Cc1ccc(NC(=O)CCNC(=O)c2ccc([N+](=O)[O-])cc2)cc1C,5.3,3.2,3.6,-4.8,x,x
COc1ccc(-n2c(C)c(C(C)=O)c3cc(O)ccc32)cc1,-1.9,-1.5,2.2,19.9,x,x
Cc1ccc(-c2[nH]nc(N)c2N=Nc2cccc(Cl)c2C)cc1,7.1,4.4,-2.8,0.0,x,x
Cc1ccc(N(C(C)C(=O)Nc2cc(Cl)ccc2Oc2ccccc2)S(C)(=O)=O)cc1 (centres undefined),21.8*,7.5,-15.9,-8.4,6.7,2.3
Cc1ccc(CNC(=O)CNC(=O)[C@@H]2Cc3ccccc3CN2C(=O)OC(C)(C)C)cc1,1.5,1.8,-4.8,-0.9,x,x
Cc1cc(OCc2cc(C(=O)N(C)Cc3nonc3C)no2)cc(C)c1Cl,27.7*,5.2,-3.2,7.1,7.3,1.8
O=c1oc(-c2ccc(Br)cc2)nc2ccccc12,3.5,-4.6,-11.2,-5.4,x,x
Cc1ccccc1C(=O)NNC(=S)Nc1cccc(C(F)(F)F)c1,25.1*,8.7*,0.5,-0.9,3.8,1.3
O=C(Nc1ccc(S(=O)(=O)Nc2nccs2)cc1)c1cc(-c2ccccc2)nc2ccccc12,26.6*,8.3,-2.2,-8.1,9.1,2.0
COc1cc(-c2cc(NC=O)c3ncc(-c4cccc(C(F)(F)F)c4)n3c2)cc(OC)c1OC,-4.7,-3.4,11.9,2.5,x,x
Cc1ccc(C(O)(C(=O)NNc2ccccn2)c2ccc(C)cc2)cc1,1.0,-3.5,-3.8,-8.2,x,x
CCOc1ccccc1-c1ccc2nccn2c1,-21.9,-3.1,-1.7,4.1,x,x
Cc1ccc(NC(=O)C(C)c2ccc([N+](=O)[O-])cc2)cc1Cl (centres undefined),23.6*,6.5,1.1,-0.6,4.9,0.8
COC(=O)c1cn[nH]c1NC(=S)Nc1ccccc1C,25.1*,6.7,2.1,-4.2,2.5,2.5
CCOC(=O)Cc1csc(NC(=O)COc2ccc(C)cc2)n1,5.3,2.6,-3.6,3.8,x,x
Cc1ccc(NC(=O)c2cc(NC(=O)c3ccccc3C(=O)O)ccc2N2CCCCC2)cc1,-5.3,-0.5,5.1,-3.0,x,x
O=C(CSc1nnc(-c2cnccn2)n1-c1ccccc1)Nc1ccc2cn[nH]c2c1,-6.7,-2.8,-3.8,1.1,x,x
COc1ccccc1-n1c(SCC(=O)c2ccc(O)cc2O)nc2cc([N+](=O)[O-])ccc21,25.7*,7.9,4.9,0.8,9.1,2.7
N#Cc1c(N)[nH]c2ccc(Sc3ccccc3)cc12,25.5*,0.8,44.0*,59.4*,2.9,2.0
C=CC[C@@H](CC(=O)N(CCO)Cc1ccccc1)C(=O)N[C@@H](COC(=O)[C@@H](CC=C)Cc1ccc(F)cc1)Cc1ccccc1,23.1*,12.8*,-6.8,-7.0,x,x
CCOc1cc(/C=C/c2ccc3cccc([N+](=O)[O-])c3n2)ccc1O,21.8*,6.8,-7.0,-8.6,7.0,1.2
CC(=O)N1CCN(CC(=O)Nc2ccccc2Sc2ccc(Cl)cc2)CC1,5.1,0.8,-8.5,-9.0,x,x
CC1(C(=O)NCc2cccc(C(F)(F)F)c2)CCN1CCc1ccccc1 (centres undefined),-5.5,-0.4,3.3,-0.6,x,x
Cc1ccc(/C=N/NC(=O)CSc2nnc(-c3ccccc3)n2-c2ccc(Cl)cc2)o1,26.5*,7.8,-14.3,-21.2,2.4,1.3
CC(=O)c1ccc(NC(=O)COC(=O)c2ccccc2N=Nc2ccc(N(C)C)cc2)cc1,21.6*,7.8,4.5,9.7,1.4,1.3
SMILES,ADAM10 inh,ADAM17 inh,NPR2 activator,NPR1 activator,ADAM10 confirm,ADAM17 counter
CCc1ccc(C(=O)Nc2cc(C)on2)o1,-3.0,-0.6,0.8,2.1,x,x
CC(C)(C)OC(=O)NCc1ccc(NC(=O)c2nc[nH]c2C(=O)N[C@@H](Cc2ccccc2)C(=O)OCc2ccccc2)cc1,14.4,3.4,-2.4,-1.3,x,x
COc1ccc(COC(=O)C2CCN(S(=O)(=O)c3ccc(Cl)cc3)CC2)cc1,-3.0,-1.2,-5.5,2.4,x,x
CC1CCC(NC(=O)C2CCN(C(=O)Nc3ccccc3)CC2)CC1 (centres undefined),-7.9,-4.2,3.5,2.9,x,x
O=C(NC1CCCCC1)C(c1ccccn1)N(C(=O)c1csnn1)c1ccccc1 (centres undefined),-2.9,-1.4,0.8,1.8,x,x
CCNc1nc(NC(C)(C)C)nc(N(C#N)CC)n1,-0.1,-1.1,47.6*,43.8*,x,x
CC(O)CNc1cnccn1 (centres undefined),-201.8,-55.6,7.6,16.9,x,x
CCSc1nnc(NC(=O)C2CCN(C(=O)c3ccc(F)cc3)CC2)s1,-10.3,-4.4,-9.1,-1.1,x,x
Cc1nn(-c2ccccc2)c(C)c1/C=N/NC(=O)c1cc(-c2cccc3ccccc23)n[nH]1,23.7*,7.9,6.0,-2.3,5.8,2.1
CCC(c1nnnn1C(C)C)N1CCN(C2CCCC2)CC1 (centres undefined),73.5*,0.7,-1.3,1.4,-2.6,-0.2
COc1cc(C(=O)NCC(=O)NCCN2C(=O)S/C(=C\c3ccccc3Cl)C2=O)cc(OC)c1OC,20.5*,6.0,-7.1,-11.2,-0.4,-0.3
Cc1ccc(S(=O)(=O)N2C[C@H]3C(=O)C[C@@H](c4ccccc4)N(S(=O)(=O)c4ccc(C)cc4)[C@H]3C[C@H]2c2ccccc2)cc1,-6.4,-0.2,4.2,-1.6,x,x
CCCc1cc(-c2n[nH]c(C)c2-c2ccc(C(=O)OCC)o2)c(O)cc1O,-13.0,0.2,-4.3,-1.3,x,x
COc1ccc(CN(C2CCCCC2C)S(=O)(=O)c2ccc(S(=O)(=O)N(C)C)cc2)cc1OC (centres undefined),21.5*,4.9,3.0,-2.4,8.0,1.8
CC(C)(C)c1ccc(CC(=O)N2CCC2(C)C(=O)NCc2cccs2)cc1 (centres undefined),-0.5,2.1,-4.6,2.3,x,x
CC(C)CCNC(=O)C(c1ccc(O)cc1)N(Cc1cccs1)C(=O)C1COc2ccccc2O1 (centres undefined),22.3*,7.8,-3.9,-12.6,6.4,1.8
